Screens from PubChem.
Compounds with a hit are over-represented: about 3.2% of the library has one in this group of screens.
Lassa entry inh = inhibitors of Lassa virus binding or cell entry | Lassa virus pseudotype entry inhibition, cell reporter | Potency, µM (doses to about 37.9 µM), usual class: inhibitors | actives 1.2% (n = 300,000) | AID 540256; calls by dose curve; tested in HEK293 cells; further: nearly all actives have a fitted effect of over 50% in size
Vaccinia Venus = vaccinia inhibition (Venus reporter); Vaccinia virus Venus reporter expression, fluorescence; AID 720580; Potency, µM (top dose mostly 36.5 µM), actives largely listed as inhibitors; actives 0.46% (n = 330,000); calls by dose curve; tested in A549 cells; further: nearly all actives have a fitted effect of over 30% in size
Marburg entry inh = inhibitors of Marburg virus binding or cell entry; Marburg virus pseudotyped entry inhibition, cell reporter; Potency, µM (top dose mostly 37.8 µM), hits mostly inhibitors; AID 540276; actives 1.8% (n = 300,000); calls by dose curve; tested in HEK293 cells
Vaccinia mCherry = inhibitors of vaccinia virus infection (mCherry reporter signal); Vaccinia virus mCherry reporter infection, fluorescence; actives 0.63% (n = 310,000); Potency, µM (top dose mostly 36.5 µM), actives largely listed as inhibitors; calls by dose curve; tested in A549 cells; further: nearly all actives have a fitted effect of over 35% in size
FMDV inh = blocks foot and mouth disease virus; FMDV antiviral cell-based qHTS; Potency, µM (top dose mostly 57.9 µM), most hits filed as inhibitors; actives 1.2% (n = 410,000); AID 1159524; calls by dose curve; tested in HEK293T cells; further: read-out not given here; nearly all actives have a fitted effect of over 45% in size
Large screens that a line does not name were inactive; ! = repeats disagree.

COc1ccc(NC(=O)C2SC(=S)N=C2N)cc1 (stereo not given)	none (no result: Lassa entry inh, Vaccinia Venus, Vaccinia mCherry, FMDV inh)
O=C(CCC(=O)N1CCc2ccccc2C1)NCCc1ccc(Cl)cc1	none (no result: Lassa entry inh, Vaccinia Venus, Marburg entry inh, Vaccinia mCherry)
c1cncc(CNc2ccnc(-c3cccnc3)n2)c1	none (no result: Lassa entry inh, Vaccinia Venus, Marburg entry inh, Vaccinia mCherry)
CCOc1ccc(N(CC(=O)NC2CC3CCC2C3)S(=O)(=O)c2ccccc2)cc1 (stereo not given)	Lassa entry inh 10µM, Marburg entry inh inconclusive
CCCCC(=O)NC(c1ccccc1OC)c1ccc2cccnc2c1O (stereo not given)	Vaccinia mCherry 7.9µM (no result: Lassa entry inh, Marburg entry inh)
Cc1ccc2nc(-c3cccs3)c(Nc3c(C)cccc3C)n2c1	Marburg entry inh 7.08µM, FMDV inh inconclusive
CCc1ccc2oc(-c3cc(N)ccc3O)nc2c1	Lassa entry inh inconclusive, Marburg entry inh inconclusive, FMDV inh 25µM (no result: Vaccinia mCherry)
COc1cc2c(cc1OC)CN(c1ccc3ccccc3n1)CC2	Vaccinia Venus inconclusive, Vaccinia mCherry inconclusive
NS(=O)(=O)c1ccc(CCNC(=O)c2ccc(Cl)c(S(=O)(=O)N3CCCCC3)c2)cc1	Lassa entry inh inconclusive, Marburg entry inh inconclusive, FMDV inh 45µM
CCn1c(C)nc2cc(C(=O)N3N=C(CCOC)CC3(O)C(F)(F)F)ccc21 (stereo not given)	none (no result: Lassa entry inh, Vaccinia Venus, Marburg entry inh, Vaccinia mCherry)
COc1ccccc1-c1cc(C(F)(F)F)nc(S(=O)(=O)CCCC(=O)NCc2ccc(F)cc2)n1	Lassa entry inh inconclusive, Marburg entry inh inconclusive, Vaccinia mCherry inconclusive, FMDV inh 14µM
COc1ccc(Cl)cc1C(=O)NCCS(=O)(=O)N1CCN(c2ccccc2F)CC1	none (no result: Lassa entry inh, Vaccinia Venus, Marburg entry inh, Vaccinia mCherry)
CC(=O)Nc1ccc(S(=O)(=O)Nc2cccc3cccnc23)cc1	none (no result: Lassa entry inh)
CCCCN1C(=O)C(CC(=O)NCCCN(C)C)CC(C(=O)N(C(C)C)C(C)C)=C1C (stereo not given)	FMDV inh inconclusive (no result: Lassa entry inh, Marburg entry inh)
CN(C)c1ccc(/C=C/c2ccc3ccccc3[n+]2C)cc1	Lassa entry inh inconclusive, Marburg entry inh inconclusive, FMDV inh inconclusive
CCNC(=O)CSc1nnc(-c2cccc(S(=O)(=O)N3CCOCC3)c2)o1	Vaccinia Venus inconclusive, Vaccinia mCherry 11.2µM
Cc1cc(C)nc(N/C(=N\S(=O)(=O)Cc2ccccc2)Nc2ccccc2Br)n1	Lassa entry inh 4.1µM, Marburg entry inh 2.8µM, Vaccinia mCherry inconclusive
Cc1ccc(S(=O)(=O)N(CC(=O)N2CCCCCC2)c2ccccc2F)cc1	Lassa entry inh 10µM
COC(=O)C1CCN(Cc2ccc3c(c2)CN(C(=O)C2Cc4ccccc4O2)CCO3)CC1 (stereo not given)	none (no result: Lassa entry inh, Marburg entry inh)
COC(=O)c1cccc(C(=O)N2CCc3c(cnc(C)c3CNC(=O)c3ccsc3)C2)c1	none (no result: Lassa entry inh, Marburg entry inh)
Cc1ccc(-c2nc(CS(=O)CC(=O)NCCCN3CCN(Cc4ccccc4)CC3)c(C)o2)cc1 (stereo not given)	Lassa entry inh inconclusive, Vaccinia Venus inconclusive, Marburg entry inh 11.2µM, Vaccinia mCherry inconclusive
COc1cc(NC(=O)COc2ccc(-n3ccnc3)cc2)cc(OC)c1	FMDV inh inconclusive
COc1ccc(NC(=O)C2CCCO2)cc1 (stereo not given)	Marburg entry inh inconclusive (no result: Vaccinia Venus, Vaccinia mCherry)
C/C(=N\NC(=S)NCc1ccccc1)c1ccc(Cl)s1	Marburg entry inh inconclusive
COc1cccc(-c2nc(SCC(=O)Nc3ccc4c(c3)OCCO4)c(-c3ccccc3)[nH]2)c1	Lassa entry inh inconclusive, Marburg entry inh inconclusive
Cc1ccc2nc(-c3ccc(NC(=O)C4CCCO4)cc3)[nH]c2c1 (stereo not given)	Lassa entry inh 8.2µM, Marburg entry inh inconclusive (no result: Vaccinia Venus, Vaccinia mCherry)
CCN1C(=O)C(C(=O)Nc2ccc(OC)cc2)C2CC1(C)Oc1ccccc12 (stereo not given)	none
NC1=C(Br)C(=O)c2ccccc2C1=O	Vaccinia Venus inconclusive, Marburg entry inh inconclusive
Brc1ccc2[nH]c3nc(SCCN4CCOCC4)nnc3c2c1	Lassa entry inh 0.5µM, Marburg entry inh inconclusive, FMDV inh inconclusive
CCC(=O)Nc1cccc(C(=O)/C=C/c2ccccc2)c1	Lassa entry inh 10µM, Marburg entry inh inconclusive, FMDV inh 18µM (no result: Vaccinia mCherry)
CC1CC(C)(O)CC(C(O)CC2CC(=O)NC(=O)C2)C1=O (stereo not given)	Lassa entry inh 0.4µM, Vaccinia Venus 35µM, Marburg entry inh 0.1µM, Vaccinia mCherry inconclusive, FMDV inh inconclusive
COc1ccccc1N1CCN(S(=O)(=O)CCNC(=O)C23CC4CC(CC(C4)C2)C3)CC1	FMDV inh 14.1µM (no result: Lassa entry inh, Vaccinia Venus, Marburg entry inh, Vaccinia mCherry)
NS(=O)(=O)c1ccc(CCNC(=O)Nc2ccc(Cl)c(Cl)c2)cc1	Marburg entry inh inconclusive, FMDV inh 25µM (no result: Vaccinia Venus, Vaccinia mCherry)
CC(C)(C)n1nnnc1C(CCc1ccccc1)N1CCC(n2c(=O)[nH]c3ccccc32)CC1 (stereo not given)	FMDV inh 32µM (no result: Lassa entry inh, Marburg entry inh)
CS(=O)(=O)c1ccc(CNC(=O)C2(C(F)(F)F)CC(CCCO)CCCO2)cc1 (stereo not given)	Vaccinia Venus inconclusive, Vaccinia mCherry 11.2µM (no result: Lassa entry inh, Marburg entry inh)
Cc1cc(Br)ccc1NC(=O)c1sc2ncnc(N3CCN(c4ccccn4)CC3)c2c1C	Lassa entry inh inconclusive, Marburg entry inh inconclusive
CC1(C)C(C=C(Cl)Cl)C1C(=O)Nc1ccc([N+](=O)[O-])cc1 (stereo not given)	Lassa entry inh inconclusive, Vaccinia Venus 18µM, Marburg entry inh inconclusive, Vaccinia mCherry inconclusive, FMDV inh inconclusive
CCn1nc(C(=O)O)c(=O)c2c1CC1=C(C2)OCO1	none (no result: Lassa entry inh, Vaccinia Venus, Vaccinia mCherry, FMDV inh)
COc1ccc(S(=O)(=O)N(CC(=O)N2CCc3ccccc3C2)c2ccc(C)cc2)cc1	Lassa entry inh 6.3µM
CC(=O)c1cccc(NC(=O)/C=C/c2ccc([N+](=O)[O-])s2)c1	Lassa entry inh 7.08µM, Marburg entry inh inconclusive, FMDV inh inconclusive
CCOCCCn1c(SCC(=O)Nc2cccc(S(=O)(=O)NC3=NCCCCC3)c2)nc2ccccc2c1=O	none (no result: Lassa entry inh, Vaccinia Venus, Marburg entry inh, Vaccinia mCherry)
Cc1oc(-c2ccccc2NC(=O)c2cccnc2)nc1CNC(=O)c1ccc(N(C)C)cc1	none (no result: Lassa entry inh, Marburg entry inh)
COc1ccc(NC(=O)c2ccccn2)cc1OC	none (no result: Vaccinia Venus, Vaccinia mCherry)
COc1ccc(/C=C/C(=O)N2CCc3c(cnc(C)c3CNC(=O)c3ccsc3)C2)cc1OC	none (no result: Lassa entry inh, Marburg entry inh)
Cc1nc(N/N=C/c2cccc(F)c2)cc(N2CCOCC2)n1	Marburg entry inh 7.94µM, Vaccinia mCherry inconclusive, FMDV inh inconclusive
CCCc1cc(=O)[nH]c(SCC(=O)c2cc(C)n(CC(F)(F)F)c2C)n1	FMDV inh inconclusive (no result: Lassa entry inh)
C[C@@H](NC(=O)[C@@H]1CCCN1C(=O)[C@@H]1CCCN1C(=O)c1cccs1)c1ccccc1	none (no result: Lassa entry inh, Marburg entry inh)
Cc1ccc2cccc(NS(=O)(=O)c3ccccc3)c2n1	Lassa entry inh inconclusive, Marburg entry inh 1.41µM, FMDV inh inconclusive
CCCCN(CC)CCCNC(=S)Nc1ccc2nc(N3CCN(C)CC3)cc(C)c2c1	Lassa entry inh inconclusive, Marburg entry inh 2.51µM
CC(=O)Nc1ccc(S(=O)(=O)NC(C)C(=O)NCC(c2ccco2)N2CCCCC2)cc1 (stereo not given)	none (no result: Lassa entry inh, Vaccinia Venus, Marburg entry inh, Vaccinia mCherry)
CC(=NNC(=S)N1CC2CCC(CC2)C1)c1cnccn1	Lassa entry inh 0.282µM, Vaccinia Venus inconclusive, Marburg entry inh inconclusive, Vaccinia mCherry 15.8µM
Cn1cc([N+](=O)[O-])c(C(=O)Nc2nc(-c3ccc(Cl)cc3)cs2)n1	Lassa entry inh inconclusive, Vaccinia Venus 11µM, Marburg entry inh inconclusive, FMDV inh inconclusive (no result: Vaccinia mCherry)
COCCC(=O)NCC1Cc2cc(Cl)cc(-c3ccc4[nH]ccc4c3)c2O1 (stereo not given)	none (no result: Lassa entry inh, Marburg entry inh)
O=S(=O)(Nc1cccc2cccnc12)c1ccc(S(=O)(=O)N2CCCC2)cc1	Lassa entry inh 8.2µM, Marburg entry inh inconclusive (no result: FMDV inh)
Cc1nn(Cc2ccc(C(=O)Nc3ccccc3C(F)(F)F)o2)c(C)c1Br	Lassa entry inh inconclusive, Marburg entry inh inconclusive (no result: Vaccinia Venus, Vaccinia mCherry)
